{"source": "ChEMBL document CHEMBL3988442", "about": "“University of Dundee, Small-Polar-MMV Screening Library” (2021)"}
{"biological_target": "T1, Aspartate--tRNA(Asp/Asn) ligase (Mycobacterium tuberculosis (strain ATCC 25618 / H37Rv)) (UniProt P9WFW3)", "T1 sequence (whole entry)": "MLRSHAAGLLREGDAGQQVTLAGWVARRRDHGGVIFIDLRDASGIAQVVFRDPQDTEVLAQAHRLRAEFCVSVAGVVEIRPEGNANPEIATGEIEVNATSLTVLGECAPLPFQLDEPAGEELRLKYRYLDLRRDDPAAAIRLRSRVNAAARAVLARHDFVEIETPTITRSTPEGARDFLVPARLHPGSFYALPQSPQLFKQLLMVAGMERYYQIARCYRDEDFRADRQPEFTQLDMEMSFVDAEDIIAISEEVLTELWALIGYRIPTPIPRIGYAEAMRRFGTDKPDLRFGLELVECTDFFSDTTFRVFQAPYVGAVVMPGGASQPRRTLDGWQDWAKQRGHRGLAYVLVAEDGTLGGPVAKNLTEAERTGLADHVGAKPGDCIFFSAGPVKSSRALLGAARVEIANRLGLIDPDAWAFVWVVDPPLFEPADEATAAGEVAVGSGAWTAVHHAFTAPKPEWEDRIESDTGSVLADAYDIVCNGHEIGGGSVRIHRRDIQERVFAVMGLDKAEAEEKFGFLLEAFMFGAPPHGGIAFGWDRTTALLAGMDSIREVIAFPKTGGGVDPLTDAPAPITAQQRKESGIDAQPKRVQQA", "assay": "Assay for Asp RNA synthetase-1 from Mycobacterium tuberculosis", "type": "functional", "set-up": "scale not given: direction of the effect not stated beside the values", "settings": "30 µM", "units": {"Percent Effect": "%"}}
{"smiles": "Cc1ncc(CNC(=O)c2nn(C)c3c2CS(=O)(=O)CC3)s1", "Percent Effect": -7.14}
{"smiles": "Cc1cnn(CC2CCCN2CC(=O)Nc2cc(C(C)(C)C)no2)c1", "note": "(stereo not given)", "Percent Effect": 0.278}
{"smiles": "Cc1cc(-c2nnc(SCC(=O)O)n2C(C)c2ccccc2)nn1C", "note": "(stereo not given)", "Percent Effect": 2.15}
{"smiles": "CCOC(=O)N1CCN(Cc2ccc(OCc3nccn3C)cc2)CC1", "Percent Effect": -4.7}
{"smiles": "CCn1c(N)nc2cc(C(=O)NCCc3sccc3C)cnc21", "Percent Effect": 2.47}
{"smiles": "CC1COCCN1Cc1nc(-c2cccs2)no1", "note": "(stereo not given)", "Percent Effect": 14.7}
{"smiles": "CCN1CC(C(=O)N2CCC(Oc3ccccc3C)CC2)CC1=O", "note": "(stereo not given)", "Percent Effect": -1.25}
{"smiles": "CC(=O)c1cccc(OCCCC(=O)N(C)Cc2ccccn2)c1", "Percent Effect": -1.04}
{"smiles": "c1ccc(OCc2ccncc2)c(CNC2CCc3ncnn3C2)c1", "note": "(stereo not given)", "Percent Effect": -3.54}
{"smiles": "CC(Cn1ccnc1)NC(=O)C1(c2ccc(F)cc2)CC1", "note": "(stereo not given)", "Percent Effect": -1.46}
{"smiles": "CN(C)C[C@H]1OC[C@@H]2CCN(C(=O)c3cccn3C)C[C@@H]21", "Percent Effect": 0.607}
{"smiles": "O=C(O)CC1CN(Cc2ccccc2)CCO1", "note": "(stereo not given)", "Percent Effect": -0.183}
{"smiles": "CCC1CN(C(=O)NCCOc2ccc3c(c2)OCO3)CCO1", "note": "(stereo not given)", "Percent Effect": -0.509}
{"smiles": "O=C(CSC1=NS(=O)(=O)c2cc(F)ccc2N1)Nc1cccc(Cl)c1", "Percent Effect": 4.04}
{"smiles": "COc1ccccc1CN1CC[C@H]2C[C@@H](C(=O)N3CCCC3)O[C@H]2C1", "Percent Effect": 0.335}
{"smiles": "Cc1cccc(S(=O)(=O)NCC(C)N2CCN(C)CC2)c1Cl", "note": "(stereo not given)", "Percent Effect": 1.52}
{"smiles": "CN(C(=O)c1ccccn1)c1nc2c(s1)CCc1c-2cnn1C", "Percent Effect": 50}
{"smiles": "CC(C)Oc1ncccc1CNC(=O)C1CCCN(C(=O)C2CC2)C1", "note": "(stereo not given)", "Percent Effect": -4.79}
{"smiles": "CC(C)c1cc(N2CCC(CCC(=O)NC3CC3)CC2)n2nccc2n1", "Percent Effect": 0.32}
{"smiles": "CC(NC(=O)Nc1cc(F)ccc1N1CCCCC1)c1nncn1C", "note": "(stereo not given)", "Percent Effect": -3.23}
{"smiles": "CCC(=O)N(C)C1CCN(Cc2ncc(C)c(OC)c2C)CC1", "Percent Effect": -0.759}
{"smiles": "CCC(C)[C@H](NC(=O)c1cc(Br)ccc1-n1cnnn1)C(=O)OC", "note": "(stereo not given in full)", "Percent Effect": -2}
{"smiles": "Cn1ccc(CN2CCCC2c2ccc3c(c2)OCCCO3)cc1=O", "note": "(stereo not given)", "Percent Effect": -1.54}
{"smiles": "COc1ncccc1CNC(=O)NCCNC(=O)c1ccco1", "Percent Effect": -10.1}
{"smiles": "CN1CCCN(C(=O)NCc2csc(Br)c2)CC1", "Percent Effect": 0.175}
{"smiles": "CN1CCc2c(C#N)c(NCc3ccco3)n3cnnc3c2C1", "Percent Effect": 6.08}
{"smiles": "Cc1nccc(C2CN(Cc3cc[nH]n3)CCO2)n1", "note": "(stereo not given)", "Percent Effect": -1.53}
{"smiles": "O=C(C1CCCC1)N1CCN(Cc2nc(-c3ccco3)no2)CC1", "Percent Effect": -3}
{"smiles": "Cc1cc(CN(C)C(=O)C2CCS(=O)(=O)C2)no1", "note": "(stereo not given)", "Percent Effect": -3.37}
{"smiles": "Cc1ccc(NC2CCN(C(=O)Cc3csc(C)n3)CC2)nn1", "Percent Effect": 4.42}
{"smiles": "Cc1ccccc1CNc1nc(O)cc(C2CC(=O)N(C)C2)n1", "note": "(stereo not given)", "Percent Effect": -2.9}
{"smiles": "COc1ccc(CNCc2ccc(N3CCCCC3)nc2)cc1OC", "Percent Effect": 1.06}
{"smiles": "Cc1noc(C)c1CN(C)CC1CCCN1c1cccnn1", "note": "(stereo not given)", "Percent Effect": -1.56}
{"smiles": "CN(Cc1ccccc1)CC(O)Cn1cnc2c(cnn2C)c1=O", "note": "(stereo not given)", "Percent Effect": -0.522}
{"smiles": "CC(=O)Nc1ccc(S(=O)(=O)NC(=O)CCC2CCCO2)cc1", "note": "(stereo not given)", "Percent Effect": 2.52}
{"smiles": "Cn1cc(CN2CCCn3cnc(CN4CCCC4=O)c3C2)cn1", "Percent Effect": 2.39}
{"smiles": "c1ccc2sc(CN3CCOC(Cn4cncn4)C3)nc2c1", "note": "(stereo not given)", "Percent Effect": -5.32}
{"smiles": "CN1CCC(NC(=O)NCc2csc(Br)c2)CC1", "Percent Effect": 6.12}
{"smiles": "CSCC(=O)N1CCC2(CC1)c1ccccc1CC2O", "note": "(stereo not given)", "Percent Effect": 0.357}
{"smiles": "Cc1ncc2c(n1)CCCC2NC(=O)c1ccncc1", "note": "(stereo not given)", "Percent Effect": 2.71}
{"biological_target": "Shiga toxin 2 (Escherichia coli O157:H7) (UniProt P09385+P09386)", "assay": "E. coli 0.157:H7 Shiga Toxin SOP - stx2 screening assay", "type": "functional", "set-up": "scale not given: direction of the effect not stated beside the values", "settings": "30 µM", "units": {"Percent Effect": "%"}}
{"smiles": "Cc1ncc(CNC(=O)c2nn(C)c3c2CS(=O)(=O)CC3)s1", "Percent Effect": -24.6}
{"smiles": "Cc1cnn(CC2CCCN2CC(=O)Nc2cc(C(C)(C)C)no2)c1", "note": "(stereo not given)", "Percent Effect": -37.5}
{"smiles": "Cc1cc(-c2nnc(SCC(=O)O)n2C(C)c2ccccc2)nn1C", "note": "(stereo not given)", "Percent Effect": 2.98}
{"smiles": "CCOC(=O)N1CCN(Cc2ccc(OCc3nccn3C)cc2)CC1", "Percent Effect": -21.9}
{"smiles": "CCn1c(N)nc2cc(C(=O)NCCc3sccc3C)cnc21", "Percent Effect": -89}
{"smiles": "CC1COCCN1Cc1nc(-c2cccs2)no1", "note": "(stereo not given)", "Percent Effect": 20.8}
{"smiles": "CCN1CC(C(=O)N2CCC(Oc3ccccc3C)CC2)CC1=O", "note": "(stereo not given)", "Percent Effect": -32.1}
{"smiles": "CC(=O)c1cccc(OCCCC(=O)N(C)Cc2ccccn2)c1", "Percent Effect": -20}
{"smiles": "c1ccc(OCc2ccncc2)c(CNC2CCc3ncnn3C2)c1", "note": "(stereo not given)", "Percent Effect": -62.8}
{"smiles": "CC(Cn1ccnc1)NC(=O)C1(c2ccc(F)cc2)CC1", "note": "(stereo not given)", "Percent Effect": 2.06}
{"smiles": "CN(C)C[C@H]1OC[C@@H]2CCN(C(=O)c3cccn3C)C[C@@H]21", "Percent Effect": -9.5}
{"smiles": "O=C(O)CC1CN(Cc2ccccc2)CCO1", "note": "(stereo not given)", "Percent Effect": -5.59}
{"smiles": "CCC1CN(C(=O)NCCOc2ccc3c(c2)OCO3)CCO1", "note": "(stereo not given)", "Percent Effect": -17.6}
{"smiles": "O=C(CSC1=NS(=O)(=O)c2cc(F)ccc2N1)Nc1cccc(Cl)c1", "Percent Effect": -1.14}
{"smiles": "COc1ccccc1CN1CC[C@H]2C[C@@H](C(=O)N3CCCC3)O[C@H]2C1", "Percent Effect": -13.2}
{"smiles": "Cc1cccc(S(=O)(=O)NCC(C)N2CCN(C)CC2)c1Cl", "note": "(stereo not given)", "Percent Effect": -12.1}
{"smiles": "CN(C(=O)c1ccccn1)c1nc2c(s1)CCc1c-2cnn1C", "Percent Effect": -76.1}
{"smiles": "CC(C)Oc1ncccc1CNC(=O)C1CCCN(C(=O)C2CC2)C1", "note": "(stereo not given)", "Percent Effect": 33.3}
{"smiles": "CC(C)c1cc(N2CCC(CCC(=O)NC3CC3)CC2)n2nccc2n1", "Percent Effect": -4.79}
{"smiles": "CC(NC(=O)Nc1cc(F)ccc1N1CCCCC1)c1nncn1C", "note": "(stereo not given)", "Percent Effect": 20.1}
{"smiles": "CCC(=O)N(C)C1CCN(Cc2ncc(C)c(OC)c2C)CC1", "Percent Effect": -19.9}
{"smiles": "CCC(C)[C@H](NC(=O)c1cc(Br)ccc1-n1cnnn1)C(=O)OC", "note": "(stereo not given in full)", "Percent Effect": -22.1}
{"smiles": "Cn1ccc(CN2CCCC2c2ccc3c(c2)OCCCO3)cc1=O", "note": "(stereo not given)", "Percent Effect": -60}
{"smiles": "COc1ncccc1CNC(=O)NCCNC(=O)c1ccco1", "Percent Effect": -25}
{"smiles": "CN1CCCN(C(=O)NCc2csc(Br)c2)CC1", "Percent Effect": 14.5}
{"smiles": "CN1CCc2c(C#N)c(NCc3ccco3)n3cnnc3c2C1", "Percent Effect": -1.51}
{"smiles": "Cc1nccc(C2CN(Cc3cc[nH]n3)CCO2)n1", "note": "(stereo not given)", "Percent Effect": 2.02}
{"smiles": "O=C(C1CCCC1)N1CCN(Cc2nc(-c3ccco3)no2)CC1", "Percent Effect": -10.1}
{"smiles": "Cc1cc(CN(C)C(=O)C2CCS(=O)(=O)C2)no1", "note": "(stereo not given)", "Percent Effect": -1.66}
{"smiles": "Cc1ccc(NC2CCN(C(=O)Cc3csc(C)n3)CC2)nn1", "Percent Effect": 17.7}
{"smiles": "Cc1ccccc1CNc1nc(O)cc(C2CC(=O)N(C)C2)n1", "note": "(stereo not given)", "Percent Effect": 0.153}
{"smiles": "COc1ccc(CNCc2ccc(N3CCCCC3)nc2)cc1OC", "Percent Effect": -82.1}
{"smiles": "Cc1noc(C)c1CN(C)CC1CCCN1c1cccnn1", "note": "(stereo not given)", "Percent Effect": 14.9}
{"smiles": "CN(Cc1ccccc1)CC(O)Cn1cnc2c(cnn2C)c1=O", "note": "(stereo not given)", "Percent Effect": -8.29}
{"smiles": "CC(=O)Nc1ccc(S(=O)(=O)NC(=O)CCC2CCCO2)cc1", "note": "(stereo not given)", "Percent Effect": -2.77}
{"smiles": "Cn1cc(CN2CCCn3cnc(CN4CCCC4=O)c3C2)cn1", "Percent Effect": -3.11}
{"smiles": "c1ccc2sc(CN3CCOC(Cn4cncn4)C3)nc2c1", "note": "(stereo not given)", "Percent Effect": 14}
{"smiles": "CN1CCC(NC(=O)NCc2csc(Br)c2)CC1", "Percent Effect": 6.77}
{"smiles": "CSCC(=O)N1CCC2(CC1)c1ccccc1CC2O", "note": "(stereo not given)", "Percent Effect": -32.5}
{"smiles": "Cc1ncc2c(n1)CCCC2NC(=O)c1ccncc1", "note": "(stereo not given)", "Percent Effect": -63.8}
